Inconclusive results are not listed. Activity calls are given as the source filed them. The calls were made as follows, unless noted: active = hit-call score of the fitted dose curve at least 0.9, where 1 is the maximum; inactive = score below 0.9.

We go through 5 compounds from PubChem BioAssay (EPA / NIEHS).

Assay [1] concerns the target Paired box protein Pax-6 (Homo sapiens) (UniProt P26367). Kind of assay: ATG_Pax6_CIS: Attagene CIS-FACTORIAL HepG2 Assay for human Paired Box 6 (PAX6) (AID 2282956). Particulars: HepG2 CIS-FACTORIAL PAX6 reporter transcription, RNA readout; actives raise or lower the signal. Put shortly:
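HepG2 cells transiently transfected with cis-promoter-driven multiplexed reporter units sensing endogenous transcription factor activity; 24 h chemical exposure. Reporter mRNA quantified by RT-PCR, 6-FAM labelling, HpaI digestion and capillary electrophoresis; bidirectional fit versus DMSO baseline.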

Assay [2] can be described thus: ATG_PXRE_CIS: Attagene CIS-FACTORIAL HepG2 Assay for human Pregnane X Receptor Element (PXRE) (AID 2282957). Conditions: HepG2 Attagene CIS-FACTORIAL PXRE reporter, mRNA; actives raise or lower the signal. Put shortly:
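Cis-element reporter mRNA in human hepatoma HepG2 cells is measured 24 h post-dosing by RT-PCR, primer-extension labeling and capillary electrophoresis; gain or loss of signal is fitted relative to DMSO.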

A short description of assay [3]: ATG_PPRE_CIS: Attagene CIS-FACTORIAL HepG2 Assay for human Peroxisome Proliferator-activated Response Element (PPRE) (AID 2282958). Particulars: HepG2 PPRE cis-element reporter, Attagene transcription factor profiling; actives raise or lower the signal. In short, it runs like this:
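Read-out: fluorescent reporter mRNA fragments resolved by capillary electrophoresis after RT-PCR. HepG2 cells carried transiently transfected PPRE-driven cis reporter constructs and were dosed for 24 h; gain or loss of signal fitted relative to DMSO.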

Assay [4] is described as follows: ATG_RORE_CIS: Attagene CIS-FACTORIAL HepG2 Assay for human RAR-related Orphan Receptor Element (RORE) (AID 2282959). Conditions: HepG2 Attagene cis-factorial RORE reporter, mRNA; actives raise or lower the signal. Put shortly:
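Readout: fluorescent reporter mRNA by RT-PCR plus capillary electrophoresis, 24 h after dosing transfected HepG2 cells. Endogenous transcription factor activity on a cis promoter element is measured. Gain or loss of signal fitted against DMSO.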

A short description of assay [5]: ATG_Sox_CIS: Attagene CIS-FACTORIAL HepG2 Assay for human SRY-box transcription factor (SOX) (AID 2282960). Particulars: HepG2 Attagene cis-factorial SOX reporter, mRNA; actives raise or lower the signal. Put shortly:
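Read-out: fluorescent RT-PCR products of SOX1-linked reporter transcripts resolved by capillary electrophoresis, fitted bidirectionally against DMSO. Transiently transfected HepG2 cells, 24 h after chemical exposure, endogenous transcription factor activity.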

In assay [6] the target is Transcription factor Sp1 (Homo sapiens) (UniProt P08047). Kind of assay: ATG_Sp1_CIS: Attagene CIS-FACTORIAL HepG2 Assay for human Specificity Protein 1 (Sp1) (AID 2282961). Particulars: HepG2 Sp1 cis-reporter transcription, actives raise or lower the signal. In short, it runs like this:
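Read-out: fluorescence of 6-FAM-labeled, HpaI-digested RT-PCR products separated by capillary electrophoresis. HepG2 cells carried transfected cis-element reporter units and were exposed to chemicals for 24 h; gain or loss of signal fitted relative to DMSO.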

The nature of assay [7]: ATG_SREBP_CIS: Attagene CIS-FACTORIAL HepG2 Assay for human Sterol Regulatory Element Binding (SREBP) (AID 2282962). Conditions: HepG2 Attagene cis-factorial SREBP reporter, mRNA; actives raise or lower the signal. In short, it runs like this: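 HepG2 cells transiently transfected with multiplexed cis-promoter reporter units sensing endogenous transcription factors; reporter mRNA measured 24 h after dosing by RT-PCR, 6-FAM labeling, HpaI digestion and capillary electrophoresis. Bidirectional fit versus DMSO.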

In assay [8] the target is Signal transducer and activator of transcription 3 (Homo sapiens) (UniProt P40763). Kind of assay: ATG_STAT3_CIS: Attagene CIS-FACTORIAL HepG2 Assay for human Signal Transducer and Activator of Transcription 3 (STAT3) (AID 2282963). Conditions: HepG2, Attagene cis-factorial STAT3 reporter transcription; actives raise or lower the signal. Put shortly: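 Endogenous STAT3-responsive cis-element activity was read in transiently transfected HepG2 cells after 24 h treatment. Reporter transcripts were quantified via RT-PCR and capillary electrophoresis, with DMSO as negative control and bidirectional curve fitting.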
Signal transducer and activator of transcription 3 (Homo sapiens), sequence (P40763 whole entry, looked up): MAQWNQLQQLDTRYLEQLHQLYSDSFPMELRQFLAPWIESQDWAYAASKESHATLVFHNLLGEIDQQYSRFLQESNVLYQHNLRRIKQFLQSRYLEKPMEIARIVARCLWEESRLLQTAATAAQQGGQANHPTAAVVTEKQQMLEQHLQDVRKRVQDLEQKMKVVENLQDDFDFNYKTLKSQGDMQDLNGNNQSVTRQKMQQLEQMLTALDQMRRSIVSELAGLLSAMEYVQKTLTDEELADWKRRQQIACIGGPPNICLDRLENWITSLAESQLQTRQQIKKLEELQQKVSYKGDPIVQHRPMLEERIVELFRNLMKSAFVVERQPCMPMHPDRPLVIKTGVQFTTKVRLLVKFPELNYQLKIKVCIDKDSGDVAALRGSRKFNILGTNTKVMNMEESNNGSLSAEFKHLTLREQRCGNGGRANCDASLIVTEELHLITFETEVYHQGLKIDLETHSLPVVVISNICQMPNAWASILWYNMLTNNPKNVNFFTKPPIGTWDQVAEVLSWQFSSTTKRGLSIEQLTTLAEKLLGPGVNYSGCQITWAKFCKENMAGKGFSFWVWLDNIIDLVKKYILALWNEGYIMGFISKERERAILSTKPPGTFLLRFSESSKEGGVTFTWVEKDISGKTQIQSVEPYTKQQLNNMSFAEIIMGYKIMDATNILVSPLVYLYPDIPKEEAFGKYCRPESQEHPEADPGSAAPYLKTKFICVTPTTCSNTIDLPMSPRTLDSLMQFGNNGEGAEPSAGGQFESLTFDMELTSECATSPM

Assay [9] in a line: ATG_TCF_b_cat_CIS: Attagene CIS-FACTORIAL HepG2 Assay for human T-Cell-Factor with beta-catenin (TCF/b-cat) (AID 2282965). Conditions: HepG2 TCF/beta-catenin cis-reporter transcription, actives raise or lower the signal. Put shortly:
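Endogenous transcription factor activity is captured through cis-promoter reporter constructs transiently introduced into human HepG2 liver cells. Induced reporter mRNA is measured after 24 h and fitted bidirectionally relative to DMSO.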

Assay [10] is described as follows: ATG_TAL_CIS: Attagene CIS-FACTORIAL HepG2 Assay for human TAL Basal Promoter (AID 2282966).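 Also: background control endpoint measuring basal TAL promoter reporter mRNA not a specific factor.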 Conditions: HepG2 Attagene cis-factorial TAL promoter reporter; actives raise or lower the signal. In short, it runs like this: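 In this cell-based multiplex, HepG2 liver cells bearing cis-promoter reporter constructs are dosed for 24 hours. Total RNA is reverse-transcribed and amplified, labelled fragments are sized by capillary electrophoresis, and signal changes are fitted bidirectionally versus DMSO.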

The nature of assay [11]: ATG_TGFb_CIS: Attagene CIS-FACTORIAL HepG2 Assay for human Transforming Growth Factor (TGF) (AID 2282967). Conditions: HepG2 Attagene CIS TGFb reporter, mRNA transcription; actives raise or lower the signal. In short, it runs like this:
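HepG2 cells transiently transfected with cis-promoter-driven multiple reporter units measure endogenous TF activity; reporter mRNA quantified at 24 h by RT-PCR, FAM labeling, HpaI digestion and capillary electrophoresis. Bidirectional fit vs DMSO.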

A short description of assay [12]: ATG_VDRE_CIS: Attagene CIS-FACTORIAL HepG2 Assay for human Vitamin D Receptor Element (VDRE) (AID 2282968). Conditions: HepG2 VDRE cis-reporter transcription, actives raise or lower the signal. Put shortly: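 Reporter mRNA induction, quantified by capillary electrophoresis of fluorescently labelled RT-PCR products, was read 24 h after dosing HepG2 cells carrying transiently transfected cis-regulated reporter units; gain or loss relative to DMSO.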

Assay [13] concerns the target Estrogen receptor (Homo sapiens) (UniProt P03372). The assay can be described thus: ATG_ERa_TRANS: Attagene TRANS-FACTORIAL HepG2 Assay for human Estrogen Receptor alpha (ERa) (AID 2282970; active = hit-call score of the fitted dose curve at least 0.9, where 1 is the maximum). Conditions: HepG2 Attagene TRANS ERa GAL4 reporter, mRNA. Put shortly:
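After 24 h of compound treatment, RNA from HepG2 cells bearing transfected GAL4-UAS reporter constructs is converted to cDNA, amplified and fluorescently labelled. Capillary electrophoresis resolves the ERa-linked reporter; DMSO serves as negative control.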

For assay [14], the target named is X-box-binding protein 1 (Homo sapiens) (UniProt P17861). Kind of assay: ATG_Xbp1_CIS: Attagene CIS-FACTORIAL HepG2 Assay for human X-box Binding Protein 1 (XBP1) (AID 2282972). Conditions: HepG2 XBP1 cis-element reporter, Attagene multiplex; actives raise or lower the signal. In short, it runs like this: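 HepG2 cells transiently transfected with multiple cis-element reporter units report endogenous TF activity; 24 h exposure, then reporter mRNA measured by RT-PCR, 6-FAM labelling, HpaI digestion and capillary electrophoresis. Bidirectional fitting versus DMSO.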
X-box-binding protein 1 (Homo sapiens), sequence (P17861 whole entry, looked up): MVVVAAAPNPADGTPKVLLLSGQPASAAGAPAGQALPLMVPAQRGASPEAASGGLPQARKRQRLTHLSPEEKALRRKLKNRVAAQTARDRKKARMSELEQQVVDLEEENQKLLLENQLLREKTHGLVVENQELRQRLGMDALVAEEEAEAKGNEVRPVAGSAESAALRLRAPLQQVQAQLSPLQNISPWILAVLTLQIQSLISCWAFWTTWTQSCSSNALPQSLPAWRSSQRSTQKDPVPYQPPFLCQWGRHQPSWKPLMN

The nature of assay [15]: ATG_M_19_TRANS: Attagene TRANS-FACTORIAL HepG2 Assay for M19 Transcription Factor (Internal Marker) (AID 2282974; active = hit-call score of the fitted dose curve at least 0.9, where 1 is the maximum). Particulars: HepG2 Attagene TRANS-FACTORIAL M19 internal marker reporter. Put shortly:
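24 h chemical exposure of transiently transfected HepG2 (MRTU library). RNA → oligo(dT) RT → PCR → 6-FAM labelling → HpaI cut → CE fluorescence. Positive-direction fit vs DMSO baseline; background internal-marker readout.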

In assay [16] the target is Estrogen-related receptor gamma (Homo sapiens) (UniProt P62508). The assay can be described thus: ATG_ERRg_TRANS: Attagene TRANS-FACTORIAL HepG2 Assay for human Estrogen-Related Receptor gamma (ERRg) (AID 2282977; active = hit-call score of the fitted dose curve at least 0.9, where 1 is the maximum;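 also: hits increase reporter signal over DMSO so potencies reflect activators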). Particulars: HepG2 Attagene TRANS reporter, ERRg transactivation. In short, it runs like this:
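HepG2 cells transiently transfected with multiplexed GAL4-UAS reporter units driven by chimeric NR-Gal4 proteins; 24 h exposure. Reporter mRNA quantified by RT-PCR, fluorescent labelling, HpaI digestion and capillary electrophoresis; gain of signal vs DMSO.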

The nature of assay [17]: ATG_TA_CIS: Attagene CIS-FACTORIAL HepG2 Assay for human TA Basal Promoter (AID 2282964). Particulars: HepG2 Attagene CIS-factorial TA basal promoter reporter; actives raise or lower the signal. Put shortly: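 HepG2 cells transiently transfected with multiple reporter units under cis promoter elements, reporting endogenous transcription factor activity; this endpoint tracks the TA basal promoter as background control. Reporter mRNA after 24 h dosing measured by RT-PCR/capillary electrophoresis; bidirectional fits versus DMSO.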

Assay [18] addresses Nuclear receptor subfamily 1 group I member 3 (Homo sapiens) (UniProt Q14994). Kind of assay: ATG_CAR_TRANS: Attagene TRANS-FACTORIAL HepG2 Assay for human Constitutive Androstane Receptor (CAR) (AID 2282969; active = hit-call score of the fitted dose curve at least 0.9, where 1 is the maximum;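 also: activators raise reporter mRNA above DMSO so AC50 marks induction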). Particulars: HepG2 Attagene TRANS-FACTORIAL CAR reporter. In short, it runs like this:
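Readout is reporter mRNA induction, quantified by fluorescent primer extension and capillary electrophoresis after RT-PCR. Cells were HepG2 transiently carrying chimeric NR-Gal4 constructs with GAL4-UAS reporters, treated for 24 h; activity scored upward from DMSO.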

Assay [19] in a line: ATG_GAL4_TRANS: Attagene TRANS-FACTORIAL HepG2 Assay for GAL4 (Internal Marker) (AID 2282976; active = hit-call score of the fitted dose curve at least 0.9, where 1 is the maximum). Particulars: HepG2 Attagene TRANS GAL4 internal marker reporter. In short, it runs like this: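 RT-PCR/capillary electrophoresis readout of reporter mRNA. HepG2, transient MRTU transfection (GAL4-UAS reporters), 24 h compound exposure. Background-control endpoint, positive direction vs DMSO baseline.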

Estrogen receptor (Homo sapiens), sequence (P03372 whole entry, looked up, the tested form may be a part): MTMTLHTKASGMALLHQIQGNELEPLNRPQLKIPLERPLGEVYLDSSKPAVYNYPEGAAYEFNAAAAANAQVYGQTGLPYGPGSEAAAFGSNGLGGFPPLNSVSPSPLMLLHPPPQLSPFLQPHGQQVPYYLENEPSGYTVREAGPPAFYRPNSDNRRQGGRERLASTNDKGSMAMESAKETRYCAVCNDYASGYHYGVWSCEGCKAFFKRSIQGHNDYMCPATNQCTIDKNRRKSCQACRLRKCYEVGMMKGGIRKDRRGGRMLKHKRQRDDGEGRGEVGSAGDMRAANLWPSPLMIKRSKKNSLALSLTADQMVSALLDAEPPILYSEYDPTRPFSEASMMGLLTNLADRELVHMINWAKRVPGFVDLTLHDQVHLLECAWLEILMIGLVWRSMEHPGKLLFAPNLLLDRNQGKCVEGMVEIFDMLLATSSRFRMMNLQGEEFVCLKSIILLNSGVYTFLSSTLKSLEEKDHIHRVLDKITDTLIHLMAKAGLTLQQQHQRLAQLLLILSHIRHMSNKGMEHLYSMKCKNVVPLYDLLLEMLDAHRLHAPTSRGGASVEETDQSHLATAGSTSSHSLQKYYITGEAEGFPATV
Transcription factor Sp1 (Homo sapiens), sequence (P08047 whole entry, looked up): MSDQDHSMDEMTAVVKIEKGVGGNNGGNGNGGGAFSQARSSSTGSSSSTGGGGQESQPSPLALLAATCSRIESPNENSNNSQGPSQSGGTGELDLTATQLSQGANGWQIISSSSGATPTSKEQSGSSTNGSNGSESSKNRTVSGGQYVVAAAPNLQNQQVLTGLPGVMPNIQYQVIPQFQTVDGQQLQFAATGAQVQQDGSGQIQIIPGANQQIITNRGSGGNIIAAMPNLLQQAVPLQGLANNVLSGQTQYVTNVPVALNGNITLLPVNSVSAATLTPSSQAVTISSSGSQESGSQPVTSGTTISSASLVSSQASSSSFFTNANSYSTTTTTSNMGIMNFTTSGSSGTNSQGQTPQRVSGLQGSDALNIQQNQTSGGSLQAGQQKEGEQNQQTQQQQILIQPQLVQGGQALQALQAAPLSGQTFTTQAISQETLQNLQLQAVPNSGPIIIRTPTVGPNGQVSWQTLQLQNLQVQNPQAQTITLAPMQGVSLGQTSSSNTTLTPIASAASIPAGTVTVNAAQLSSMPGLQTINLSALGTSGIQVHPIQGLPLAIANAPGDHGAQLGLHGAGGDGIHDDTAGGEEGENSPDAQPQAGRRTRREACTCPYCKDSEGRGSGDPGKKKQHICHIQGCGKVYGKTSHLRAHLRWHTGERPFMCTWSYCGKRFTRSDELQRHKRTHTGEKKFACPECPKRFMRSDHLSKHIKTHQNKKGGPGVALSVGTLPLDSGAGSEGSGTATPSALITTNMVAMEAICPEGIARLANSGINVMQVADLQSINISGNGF
Paired box protein Pax-6 (Homo sapiens), sequence (P26367 whole entry, looked up): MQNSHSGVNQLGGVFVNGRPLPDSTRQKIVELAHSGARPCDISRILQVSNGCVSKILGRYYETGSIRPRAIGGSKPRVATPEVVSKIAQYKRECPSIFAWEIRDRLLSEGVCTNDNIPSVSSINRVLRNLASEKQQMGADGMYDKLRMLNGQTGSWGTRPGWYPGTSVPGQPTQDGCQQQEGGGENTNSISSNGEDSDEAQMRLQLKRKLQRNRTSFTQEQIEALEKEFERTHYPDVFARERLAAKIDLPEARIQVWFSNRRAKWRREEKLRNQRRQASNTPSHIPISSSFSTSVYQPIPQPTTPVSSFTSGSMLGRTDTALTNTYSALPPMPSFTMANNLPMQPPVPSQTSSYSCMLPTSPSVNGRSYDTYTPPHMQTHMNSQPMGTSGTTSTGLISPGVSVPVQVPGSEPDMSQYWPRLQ
Estrogen-related receptor gamma (Homo sapiens), sequence (P62508 whole entry, looked up, the tested form may be a part): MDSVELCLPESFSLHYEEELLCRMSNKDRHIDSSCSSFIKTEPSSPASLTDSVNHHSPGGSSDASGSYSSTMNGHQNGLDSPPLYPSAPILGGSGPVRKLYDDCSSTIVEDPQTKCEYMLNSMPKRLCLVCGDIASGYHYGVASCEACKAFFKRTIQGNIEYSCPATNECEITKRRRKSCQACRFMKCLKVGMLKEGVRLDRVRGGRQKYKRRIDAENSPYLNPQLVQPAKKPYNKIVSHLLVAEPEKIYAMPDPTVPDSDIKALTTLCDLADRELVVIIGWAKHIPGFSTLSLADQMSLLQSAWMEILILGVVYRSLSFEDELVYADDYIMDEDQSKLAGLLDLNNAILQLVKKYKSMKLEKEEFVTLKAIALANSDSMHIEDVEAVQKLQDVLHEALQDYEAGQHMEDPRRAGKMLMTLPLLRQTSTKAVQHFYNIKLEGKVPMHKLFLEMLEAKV
Nuclear receptor subfamily 1 group I member 3 (Homo sapiens), sequence (Q14994 whole entry, looked up, the tested form may be a part): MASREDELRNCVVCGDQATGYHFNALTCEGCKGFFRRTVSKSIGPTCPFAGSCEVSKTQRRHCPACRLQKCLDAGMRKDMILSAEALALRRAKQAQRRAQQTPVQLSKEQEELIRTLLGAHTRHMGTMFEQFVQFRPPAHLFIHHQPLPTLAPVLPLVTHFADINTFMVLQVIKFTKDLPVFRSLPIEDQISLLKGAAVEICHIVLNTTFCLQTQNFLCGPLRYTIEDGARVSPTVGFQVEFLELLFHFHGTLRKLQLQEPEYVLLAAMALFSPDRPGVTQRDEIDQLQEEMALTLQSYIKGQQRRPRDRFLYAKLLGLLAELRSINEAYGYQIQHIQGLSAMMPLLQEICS

What is called AC50 is the concentration giving half of the maximal activity seen. `S=C(NC1CCCCC1)NC1CCCCC1`: the compound was classed as inactive in assay [1], in [3], in assay [4], in [5], in assay [6] and in [7]. Besides, the compound was classed as inactive in assay [8], in assay [9], in assay [10], in assay [11], in assay [12] and in [13]. In addition, the compound was classed as inactive in [14], in assay [15] and in assay [16]. Also, the AC50 in [2] was 4.14 µM (active).

`CC(=O)C=CC1C(C)=CCC(C)C1(C)C` (stereo not given): the outcome in assay [1], in [3], in [4], in [5], in assay [6] and in [7] was inactive. Besides, the outcome in assay [17], in assay [9], in assay [10], in assay [11], in assay [12] and in assay [18] was inactive. In addition, the result in assay [13], in [14], in assay [19] and in assay [16] was inactive. Besides, the AC50 in assay [2] is 0.972 µM (active).

`O=S(=O)(O)c1ccccc1C=Cc1ccc(-c2ccc(C=Cc3ccccc3S(=O)(=O)O)cc2)cc1`: the result in [1], in assay [2], in [3], in assay [4], in assay [5] and in assay [6] was inactive. Further, the compound was classed as inactive in assay [7], in assay [8], in assay [9], in assay [12], in assay [13] and in assay [14]. The result in assay [15] was inactive. The AC50 in [10] was 32.4 µM (active); in [11] it was 57.8 µM (active).

`CCCC(C)CCC(C)=O` (stereo not given): the call in [1], in assay [2], in [3], in [4], in [5] and in [6] was inactive. Further, the call in assay [7], in assay [8], in assay [9], in assay [11], in assay [12] and in [14] was inactive. In assay [19], the outcome was inactive.

As to `CCCCCCCC/C=C\CCCCCCCC(=O)OCCO`, the call in assay [1], in assay [3], in [4], in [5], in assay [6] and in assay [7] was inactive. The result in [8], in assay [17], in assay [9], in assay [11], in assay [13] and in assay [14] was inactive. Also, the compound was classed as inactive in assay [15]. Further, in [2], the AC50 was 12.8 µM (active).
